# Vaccinia mCherry – vaccinia inhibition (mCherry reporter). Vaccinia virus mCherry reporter infection, fluorescence. Potency, µM (top dose mostly 36.5 µM), without a hit: at the highest dose activity change, negative = inhibition, actives largely listed as inhibitors. 0.63% of 310,000 active; calls by dose curve; tested in A549 cells; also: potency is read from the fitted curve at half-maximal effect; nearly all actives have a fitted effect of over 35% in size
# MARV entry inh – inhibitors of Marburg virus binding or cell entry | Marburg virus pseudotyped entry inhibition, cell reporter | Potency, µM (top dose mostly 37.8 µM), without a hit: at the highest dose activity change, negative = inhibition, actives largely listed as inhibitors | 1.8% of 300,000 active | AID 540276; calls by dose curve; tested in HEK293 cells; also: potency is read from the fitted curve at half-maximal effect
# HCMV antiviral – human cytomegalovirus inhibition; HFF cells, HCMV-luciferase reporter, 72 h; active compounds read low; activity change, negative = inhibition, % at 57.5 µM; 4.5% of 410,000 active; AID 1259415; in the data active = activity change below about -60%; inconclusive = no clear call, values can overlap the other calls; inactive = above about -39%
#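 Compounds were evaluated in HFFs infected with an HCMV luciferase reporter virus (MOI 1 PFU/cell). Luciferase in lysates collected 72 h post infection served as the replication measure.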
# HCV inhibitor – blocks hepatitis C virus; Huh7.5.1 HCVcc-Cre infection, luciferase reporter, 44 h; Potency, µM (top dose mostly 41.8 µM), for the others: at the top dose activity change, negative = inhibition, actives largely listed as inhibitors; 3.4% of 340,000 active; AID 651820; active = well fitted inhibition curve with a large enough effect; inconclusive = small, poorly fitted or top-dose-only effect, or another doubt; inactive = no such curve, though single readings can be large or run the other way; also: potency is read from the fitted curve at half-maximal effect
#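 Compounds are dispensed onto cells plated 4 h earlier at 1,000 per well, with HCVcc-Cre virus (about 0.5 moi) added next. Following 44 h of culture, luminescent signal is measured for 15 sec after 15 min with substrate at room temperature.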
# VACV Venus inh – inhibitors of vaccinia virus (Venus reporter). Vaccinia virus Venus reporter expression, fluorescence. Potency, µM (doses to about 36.5 µM), for the others: at the top dose activity change, negative = inhibition, hits mostly inhibitors. 0.46% of 330,000 active. AID 720580; calls by dose curve; tested in A549 cells; also: potency is read from the fitted curve at half-maximal effect; nearly all actives have a fitted effect of over 30% in size
# Lassa entry inh – inhibitors of Lassa virus binding or cell entry | Lassa virus pseudotype entry inhibition, cell reporter | Potency, µM (highest dose often 37.9 µM), without a hit: at the top dose activity change, negative = inhibition, usual class: inhibitors | 1.2% of 300,000 active; calls by dose curve; tested in HEK293 cells; also: potency is read from the fitted curve at half-maximal effect; nearly all actives have a fitted effect of over 50% in size
# * marks the source's active call; other numbers are inactive results; i = inactive; ? = inconclusive; / = no result given; ! = a repeat was not active; [ ] = remark or other dose. A selection: hits, their analogues and other compounds. The true share with any hit is near 7.8%. % is scaled to controls: 0 for no effect and ±100 for the full control effect.
SMILES,Vaccinia mCherry,MARV entry inh,HCMV antiviral,HCV inhibitor,VACV Venus inh,Lassa entry inh
COc1ccc(OCC(=O)O/N=C(\N)c2ccc(OC)cc2)cc1,-12.9%,?,-25.7,?,15.4%,?
CCc1ccccc1N1C(=O)N(Cc2cc(=O)n3ccccc3n2)c2ccccc2S1(=O)=O,-9.0%,/,-18.3,/,-7.7%,?
CCOC(=O)c1cccn1C1C(=O)N(Cc2ccc(Cl)nc2)c2ccccc21 (stereo not drawn),/,/,-10.2,/,/,/
CCOc1ccc(Sc2cc(C(=O)NCc3ccc(F)cc3)c3ccccc3n2)cc1,-20.7%,/,-35.2,/,-26.2%,0.7%[46.1 µM]
O=C1NC2C(=CC(O)C(O)C2O)c2cc3c(c(O)c21)OCO3 (stereo not drawn),8.91µM*,?,-100.5*,0.251µM*,0.1µM*,?
O=c1[nH]cnc2c1ncn2-c1ccc(Cl)cc1,-4.5%,4.5%,-14.4,10.0%,-12.2%,-3.1%
C/C(=N\Nc1nncc2ccccc12)c1cccc(OC(F)F)c1,?,?,41.0,?,-16.7%,2.82µM*
CCOC(=O)C1(CCOc2ccccc2)CCN(Cc2cc(OC)c3c(c2)OCO3)CC1,-4.4%,2.82µM*,?,11.2µM*,-13.3%,?
CCN(CC)NC(=O)Nc1ccccc1,-1.9%,6.2%[46.1 µM],6.0,9.7%,-8.7%,-14.8%[46.1 µM]
CC(=CCO)CCO,/,1.8%[14.2 µM],/,/,/,?
Cc1cccc(N2CCC(N3CCN(C4CCCCC4)C(CCO)C3)CC2)c1C (stereo not drawn),?,?,-75.3*,?,-10.0%,5.9%[46.1 µM]
COc1cccc(CNC(=O)COc2cc(=O)n(C)c3ccccc23)c1,-2.0%,1.8%[46.1 µM],-1.5,/,4.4%,?
COc1ccc(C(CNC(=O)c2ccc(NS(=O)(=O)c3ccc(F)c(C)c3)cc2)N2CCCC2)cc1 (stereo not drawn),-28.8%,?,-14.6,?,-19.0%,-11.6%
O=C(CN1CCCCC1)Nc1nc(-c2ccc(Cl)cc2)cs1,i,8.9%[46.1 µM],?,10µM*,-12.7%,-25.4%[46.1 µM]
CC1=CC(C)(C)N(S(=O)(=O)c2ccc(F)cc2)c2ccccc21,-13.4%,?,-28.8,9.0%,?,-23.2%
CCN1CCCC(C2NC3CCCCC3S2)C1 (stereo not drawn),/,0.5%,/,/,/,/
Cc1ccc(S(=O)(=O)N2CCCC(C(=O)N(Cc3cccs3)C3CC3)C2)cc1 (stereo not drawn),?,5.4%,-38.8,15.8µM*,-20.1%,?
CCOC(=O)c1sc(N)c(C(=O)Nc2ccccc2OC)c1C,?,?,5.5,-28.9%,-26.5%,2.51µM*
COc1ccc(/C=N/NC(=O)c2cccnc2)cc1COc1ccc([N+](=O)[O-])c(C)c1,-21.1%,?,-76.0*,-67.7%,-29.5%,?
CCc1cc(C(=O)N/N=C/c2ccc(O)cc2O)c2ccccc2n1,1.12µM*,?,29.4,?,-22.9%,?
CC1CCN2c3cc(Cl)ccc3CC3(C(=O)OC(C)(C)OC3=O)C2C1 (stereo not drawn),-19.2%,/,/,/,-23.5%,/
O=c1c2cc(Br)ccc2[nH]c(=S)n1-c1ccccc1,i,-0.2%,-15.5,9.5%,-4.2%,13.3%
O=C1C(c2ccc(F)cc2)N(CCc2ccc(Cl)cc2)C(=O)CN1C1CCCCCC1 (stereo not drawn),-6.9%,/,-81.9*,/,-4.0%,25.6%[46.1 µM]
CCOc1ccccc1NC(=S)Nc1ncccc1C,?,?,-61.1*,6.31µM*,?,?
CCSc1nnc(NC(=O)c2nc(S(=O)(=O)Cc3ccc(F)cc3)ncc2Cl)s1,-14.3%,2.5%[46.1 µM],-102.3*,?,-6.2%,?
SMILES,Vaccinia mCherry,MARV entry inh,HCMV antiviral,HCV inhibitor,VACV Venus inh,Lassa entry inh
COc1ccc(-c2nc(N/N=C(\C)c3ccc(O)cc3)c3ccccc3n2)cc1,/,/,-19.2,10µM*,/,/
CCCC12C(=O)C(C)(C(c3ccccc3)=C1c1ccccc1)C1C(=O)N(c3ccc(C)cc3)C(=O)C12 (stereo not drawn),i,?,-86.6*,4.47µM*,-11.4%,?
CCOc1ccc(NC(=O)c2ccc3c(c2)OCCO3)cc1S(=O)(=O)N(CC)CC,/,/,-19.6,2.82µM*,/,/
NNC(=O)Cn1c2ccccc2c2ccccc21,?,1.0%[46.1 µM],2.0,2.2%,-14.1%,6.8%
NCCCS(=O)(=O)O,-13.3%,8.2µM*!,?,5.62µM*!,-14.3%,?
COCCn1c(C)cc(/C=C2/NC(=O)N(c3cccc(Cl)c3)C2=O)c1C,?,/,-66.3*,?,?,/
N#C/C(=C\c1ccccn1)c1ccccn1,3.55µM*,?,-73.6*,?,?,?
CC(C)c1ccc(NC(=O)c2ccc3c(c2)CCCN3S(C)(=O)=O)cc1,?,?,-74.5*,/,?,-24.2%[46.1 µM]
Cc1ccccc1-n1c(=O)n(Cc2ccccc2)c(=O)c2[nH]cnc21,i,?,46.3,-7.7%,-16.8%,12.6µM*
COc1ncnc2sc(-c3ccccc3)cc12,-17.5%,-1.1%,30.5,?,-6.2%,5.2%
COc1ccc(-c2nc(CSCC(=O)N3CCc4ccccc4C3)c(C)o2)cc1OC,-16.8%,/,1.1,?,-5.3%,/
O=C(NNC(=O)c1cccnc1SCc1cccc([N+](=O)[O-])c1)c1ccccn1,3.98µM*,3.16µM*,-99.6*,?,?,?
CCc1ccc(NC(=O)COc2ccc(F)cc2C(=O)c2cnn(-c3ccccc3)c2)cc1,i,?,-102.0*,?,-10.5%,-26.6%
CN(C)/C=C/C(=O)c1ccc([N+](=O)[O-])c(CS(=O)(=O)c2ccccc2)c1,i,-2.4%[46.1 µM],-98.2*,0.7%,-10.9%,9.0%[46.1 µM]
COc1cccc(NC(=O)CN(C)C(=O)CNC(=O)c2ccc(Oc3ccccc3)cc2)c1,-8.5%,-7.7%,6.3,-5.7%,-26.1%,4.5%[46.1 µM]
Cc1c(C(=O)OCCOc2ccccc2)[nH]c2c1C(=O)CC(c1ccccc1Cl)C2 (stereo not drawn),?,?,-85.6*,/,-29.4%[7.34 µM],-11.6%[46.1 µM]
COc1ccccc1CNC(=O)c1[nH]c(C)c(C(C)=O)c1C,/,/,33.7,-27.9%,/,/
O=C(CCS(=O)(=O)c1ccc(Br)cc1)N1CCN(Cc2ccccc2)CC1,/,-16.2%[46.1 µM],49.3,2.5%,?,-14.9%
c1ccc2sc(NN=C3CCCCCC3)nc2c1,-16.0%,?,4.0,?,-9.6%,?
CCCCCc1c2c(cc(O)c1C(=O)O)OC(=O)c1cc(C(=O)CCCC)c(OC)cc1O2,-10.4%,/,6.4,0.501µM*,-7.9%,/
COC(=O)c1cc2c(ccn2-c2ccc(F)cc2)n1C(C)C,/,11.4%,-1.4,-29.6%,/,0.1%
CCOc1cccc2sc(N(CCCN(C)C)C(=O)c3ccc(S(=O)(=O)N4CCc5ccccc5C4)cc3)nc12,/,/,-68.2*,-20.7%,/,/

# Assay outcomes as filed in PubChem BioAssay.
